Hits are enriched below; roughly 11% of the tested compounds scored in any of these assays.
HEK293 tox – kills HEK 293 cells. 6.6% of 94,000 active. HEK 293 viability, ATP luminescence (CellTiter-Glo), 48-72 h. Potency, µM (highest dose often 115 µM), usual class: inhibitors; also: nearly all actives have a fitted effect of over 60% in size
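Cells seeded first (HEK 293, 250 cells/well), then compound added by pintool. Incubation ran 48 or 72 hr at 37 degree Celsius. CellTiter-Glo was added and luminescence imaged after 10 min at room temperature.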
FLuc inh – blocks purified firefly luciferase enzyme activity | P08659 | purified P. pyralis luciferase, luminescence, biochemical | Potency, µM (doses to about 115 µM), hits mostly inhibitors | 2.5% of 76,000 active | AID 1347043; also: nearly all actives have a fitted effect of over 65% in size
Target sequence (P08659 whole entry, looked up): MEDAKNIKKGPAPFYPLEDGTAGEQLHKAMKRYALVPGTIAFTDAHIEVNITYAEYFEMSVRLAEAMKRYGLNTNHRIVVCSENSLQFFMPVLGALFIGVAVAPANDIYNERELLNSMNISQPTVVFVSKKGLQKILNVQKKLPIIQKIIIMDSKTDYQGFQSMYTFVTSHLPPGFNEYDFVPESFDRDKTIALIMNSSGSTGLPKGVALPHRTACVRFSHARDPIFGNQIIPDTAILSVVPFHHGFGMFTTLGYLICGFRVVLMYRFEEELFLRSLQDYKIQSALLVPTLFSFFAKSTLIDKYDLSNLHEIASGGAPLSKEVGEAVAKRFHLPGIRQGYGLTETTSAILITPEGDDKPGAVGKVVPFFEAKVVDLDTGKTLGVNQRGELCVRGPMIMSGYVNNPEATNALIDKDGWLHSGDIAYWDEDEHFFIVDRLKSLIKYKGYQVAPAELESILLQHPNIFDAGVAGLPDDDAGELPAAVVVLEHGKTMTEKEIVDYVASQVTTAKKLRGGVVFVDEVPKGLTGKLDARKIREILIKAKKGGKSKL
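Biochemical qHTS: compound (6-point titration) added to 10uM D-luciferin plus 10uM ATP in Tris acetate pH 7.5 buffer with Mg, Tween-20 and BSA, then purified enzyme at 10nM; light output imaged.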
NIH3T3 tox – kills NIH 3T3 cells; AID 1345082; Potency, µM (series often up to 96.7 µM), most hits filed as inhibitors; 4.3% of 94,000 active; NIH 3T3 viability, CellTiter-Glo ATP luminescence, 48-72 h; also: nearly all actives have a fitted effect of over 55% in size
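Cytotoxicity is measured as loss of cellular ATP: NIH 3T3 cells (400/well) are exposed to compound for 48 or 72 hr at 37 °C, then CellTiter-Glo luminescence is imaged after 10 min at room temperature.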
hNpr1 antagonist – blocks ANP-stimulated signaling of human Npr1 receptor; P16066; HEK293 hNpr1 GloSensor cGMP, ANP-stimulated luminescence; Potency, µM (doses to about 46.3 µM), usual class: inhibitors; 1.6% of 76,000 active; AID 1347048; calls by dose curve; also: nearly all actives have a fitted effect of over 60% in size
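Compound pre-incubated 30 min at room temperature on GloSensor-loaded HEK293 cells stably carrying hNpr1 and the pGS-40F cGMP biosensor. Stimulation uses hNppA at 0.1 nM final; luminescence is taken at baseline and 20 min post-agonist.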
Of the large screens only hits and unclear results are named; the others gave an inactive call; ! = not active in a repeat. Unless noted, calls follow the shape of the dose curve; as a rule, active = well fitted curve in the direction sought with a large enough effect; inconclusive = small, poorly fitted or top-dose-only effect, or another doubt; inactive = no such curve, though single readings can be large; an effect the other way counts as inactive or inconclusive.

COc1cccc(-c2cc(C(=O)N[C@@H](C)c3ncccc3C)[nH]n2)c1	HEK293 tox inconclusive, FLuc inh inconclusive, NIH3T3 tox inconclusive
Cc1cn2nc(C(=O)NCc3ccccc3F)cc2c(N(C)Cc2ccccc2)n1	HEK293 tox inconclusive, NIH3T3 tox inconclusive
COc1ccc(-c2cc(-c3cccnc3)cn3cncc23)cc1	HEK293 tox inconclusive, NIH3T3 tox 39.8µM
COc1ccc(CNC(=O)c2cc3c(n2C)CCN(Cc2ccccc2)C3)cc1OC	HEK293 tox 39.8µM, hNpr1 antagonist inconclusive
CNC(=O)c1cc(C2CC2)nc2onc(C3CCN(C(=O)c4ccc(Cl)nc4)CC3)c12	none (no result: FLuc inh, hNpr1 antagonist)
CCC(=O)N1Cc2ccccc2CC2(CCCN(C)C2)C1 (centres undefined)	HEK293 tox 79µM, NIH3T3 tox inconclusive (no result: FLuc inh, hNpr1 antagonist)
COc1ncccc1-c1nccn2c(C3CN(C(=O)c4cc5ccccc5[nH]4)C3)ncc12	HEK293 tox inconclusive
COc1ccc(-c2cn3c(n2)CO[C@@H](CNC2CCCC2)C3)cc1	none
O=C(COc1ccccc1)NC1CCCc2c1[nH]c1c(Cl)cccc21 (centres undefined)	HEK293 tox 45µM, NIH3T3 tox inconclusive
CC(C)NC(=O)N1CCC2(CC1)CC(c1cccc(C(F)(F)F)c1)=NO2	HEK293 tox inconclusive (no result: FLuc inh, hNpr1 antagonist)
CSc1ccc(-c2cccc(CN3CCC(NC(=O)c4cccc(Cl)c4)CC3)c2)cc1	none (no result: FLuc inh, hNpr1 antagonist)
COc1cc(OC)c(NC(=O)CN2C(=O)NC3(CCOCC3)C2=O)cc1Cl	none
O[C@@H]1C[C@@H](c2nc(-c3ccc4c(c3)OCO4)no2)N(CCCc2ccccc2)C1	HEK293 tox inconclusive, FLuc inh 35.5µM, NIH3T3 tox inconclusive
O=C(NC1CCCCC1)c1cn2cc(-c3ccc(C(F)(F)F)cc3)sc2n1	none (no result: FLuc inh, hNpr1 antagonist)
Cc1cc2cc(-c3c(C)noc3C)nc(N(C)CCN(C)C)c2o1	HEK293 tox 100µM, NIH3T3 tox inconclusive
CN(C)c1nc(NCCN2CCOC2=O)ncc1F	none
COc1ccccc1-c1cnc(Nc2cccnc2OC)c2c1CCO2	HEK293 tox 28µM, FLuc inh inconclusive, NIH3T3 tox inconclusive
Cc1ccc(C2Cn3nnc(C(=O)N4CCC(C(=O)NCCC5=CCCCC5)CC4)c3CO2)cc1 (centres undefined)	FLuc inh 10µM
COc1ccc(C)cc1Nc1nc(-c2ccc(OC)c(OC)c2)no1	HEK293 tox inconclusive, FLuc inh inconclusive, NIH3T3 tox inconclusive
c1cc(-c2nc3c(c(NCc4cn5c(n4)SCC5)n2)CCNCC3)ccn1	HEK293 tox 20µM, NIH3T3 tox inconclusive
Cc1noc2c(NCc3cccnc3)cc(-c3cccc(C(F)(F)F)c3)nc12	HEK293 tox 100µM, NIH3T3 tox 79µM
COc1ccccc1-c1cc2c(ccn2C)c(C(=O)NCC2CCN(C)C(=O)C2)n1 (centres undefined)	NIH3T3 tox 79.4µM
CC(C)(C)C(=O)N1CCCC(C(=O)N2CCCC(c3nc4ncccc4[nH]3)C2)C1 (centres undefined)	HEK293 tox inconclusive (no result: FLuc inh, hNpr1 antagonist)
CN(C)C(=O)N1CCN(c2ccc3nnc(-c4ccccc4)n3n2)CC1	NIH3T3 tox inconclusive (no result: FLuc inh, hNpr1 antagonist)
CN1CCC2(C1)CN(CC1CC1)c1ccc(C(=O)NC3CCC3)cc12 (centres undefined)	HEK293 tox inconclusive, NIH3T3 tox inconclusive
O=C(CN1C(=O)NC(c2ccc(Cl)cc2)C2=C1COC2=O)Nc1cc(F)cc(F)c1 (centres undefined)	HEK293 tox 25µM, NIH3T3 tox 25µM
COc1ccc(CCNC(=O)C2CN(C3CCCC3)C(=O)N2)cc1 (centres undefined)	none (no result: FLuc inh, hNpr1 antagonist)
CC(C)CNC(=O)N1CC(Oc2ccc(-c3nc(-c4ccccc4)no3)cc2)C1	HEK293 tox inconclusive, hNpr1 antagonist 0.501µM
Cn1nc(CN2CCOCC2)c2c1CCN(S(=O)(=O)c1ccc3c(c1)CCC3)C2	none (no result: FLuc inh, hNpr1 antagonist)
O=C(C[C@@H]1CCNC[C@@H]1Cc1cc(-c2ccccc2)on1)NCc1ccc(F)cc1	HEK293 tox 40µM, NIH3T3 tox 40µM
O=C(NCC1CC1)c1nc2c(o1)CCN(Cc1ccc3[nH]ccc3c1)CC2	HEK293 tox inconclusive, NIH3T3 tox inconclusive
O=C(c1ccc2nnc(-c3cc(F)ccc3F)n2c1)N1CCOCC1	none (no result: FLuc inh, hNpr1 antagonist)
Cc1ccc(CN2CCc3ncc(C(=O)NCCOc4ccccc4)n3CC2)o1	HEK293 tox 50µM, NIH3T3 tox 35µM
Cc1ccc(NC(=O)c2ccc3c(c2)N(C)C2CCCCN2C3=O)cc1F (centres undefined)	HEK293 tox inconclusive, FLuc inh inconclusive, NIH3T3 tox inconclusive
CCN(CC)C(=O)CCC1CCN(C(=O)c2ccccc2F)CC1	FLuc inh 35.5µM
O=C(Nc1cccc(Cl)c1)C1CCN(C(=O)c2ncn3c2COC(c2ccc(F)cc2)C3)CC1 (centres undefined)	HEK293 tox inconclusive, FLuc inh inconclusive, hNpr1 antagonist inconclusive
Cc1ccc(CN2CCCC3(CCC(=O)N(CCc4cnc[nH]4)C3)C2)s1 (centres undefined)	none
COc1cccc(-c2cccc(C(=O)N3CCN(C(=O)c4ccc(F)cc4)CC3)c2)c1	HEK293 tox 28µM, NIH3T3 tox inconclusive (no result: FLuc inh, hNpr1 antagonist)
CC(C)n1c(CNC(=O)CC[C@H]2NC(=O)c3ccccc3NC2=O)nc2ccccc21	HEK293 tox inconclusive, NIH3T3 tox inconclusive
COc1ccc(CNC(=O)N2CCC3(CC2)CC3c2noc(C)n2)cc1 (centres undefined)	none (no result: FLuc inh, hNpr1 antagonist)
COc1ccccc1Nc1ccnc(N2CCC(NC(=O)c3ccc(C)cc3)CC2)n1	HEK293 tox inconclusive, NIH3T3 tox 40µM (no result: FLuc inh, hNpr1 antagonist)
N#Cc1cccc(CN2C[C@H](O)C[C@H]2c2nc(-c3ccc4c(c3)OCO4)no2)c1	HEK293 tox 100µM, FLuc inh inconclusive, NIH3T3 tox inconclusive
O=C(Nc1cccc(-c2nnc3n2CCCC3)c1)c1cc(-c2ccccc2)n[nH]1	HEK293 tox 28µM, FLuc inh 2.2µM, hNpr1 antagonist inconclusive
O=C(C1CCN(Cc2ccccc2-c2ccccc2F)CC1)N1CCC(Cc2ccccc2)CC1	HEK293 tox 35.5µM, NIH3T3 tox 35.5µM (no result: FLuc inh, hNpr1 antagonist)
Cc1ccc(NC(=O)Nc2ccc(C)n(CC(=O)Nc3ccccc3)c2=O)cc1	FLuc inh 0.79µM
Cc1cc(C)cc(N2CCN(c3cc(C4CC(O)C4)ncn3)CC2=O)c1 (centres undefined)	none
c1c(CC2CCCCC2)nnn1[C@H]1CO[C@H]2[C@@H]1OC[C@@H]2NCC1CCCCC1	HEK293 tox inconclusive, NIH3T3 tox inconclusive
CC1CCN(CC2CCCCCN2C(=O)c2ccco2)CC1 (centres undefined)	none (no result: FLuc inh, hNpr1 antagonist)
O=C(c1nc2c(o1)CCN(Cc1ccc3c(c1)CCO3)CC2)N1CCOCC1	HEK293 tox inconclusive
COc1ccc(-n2nc(C3CCN(Cc4ccc(F)cc4)CC3)[nH]c2=O)cc1	HEK293 tox 18µM!, NIH3T3 tox inconclusive
COc1cccc(-c2ccccc2NC(=O)C2CCN(c3nccnc3C)CC2)c1	HEK293 tox inconclusive, NIH3T3 tox 22.4µM, hNpr1 antagonist inconclusive

Bioassay records (PubChem)
